What was measured:
Assay in all cases: PBM binding z-score (relative to random genomic background probes); higher = stronger binding; sequences stand for … in GC…GCGATTGACAGCGTAGAATGAAGG
[1] = tested on: FXR:RXRa (NR concentration 270 nM, RXRa partner concentration 90 nM)
Procedure, shortened: (§1)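 For binding z-scores, the reference was random background probes on custom Agilent 4×180K protein-binding microarrays. These arrays were incubated 1 h with ligand-free nuclear receptor dimers in PBS pH 7.4, 2% milk, 0.02% Triton X-100, 1 mM DTT, 0.2 mg/mL BSA and 0.4 mg/ml salmon testes DNA. Fluorescence was scanned after antibody detection of each partner (one per run) and regression-normalized.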

[2] = tested on: LXRa:RXRa (NR concentration 270 nM, RXRa partner concentration 90 nM)
Procedure, shortened: as §1

[3] = tested on: LXRa homodimer (NR concentration 270 nM)
Procedure, shortened: as §1

[4] = tested on: LXRb:RXRa (NR concentration 270 nM, RXRa partner concentration 90 nM)
Procedure, shortened: as §1

[5] = tested on: LXRb homodimer (NR concentration 270 nM)
Procedure, shortened: as §1

[6] = tested on: PPARa:RXRa (NR concentration 270 nM, RXRa partner concentration 90 nM)
Procedure, shortened: as §1

[7] = tested on: PPARg:RXRa (NR concentration 180 nM, RXRa partner concentration 90 nM)
Procedure, shortened: as §1

[8] = tested on: PPARg:RXRa 270nM:90nM, anti-RXR (NR concentration 270 nM, RXRa partner concentration 90 nM)
Procedure, shortened: as §1

[9] = tested on: PPARg:RXRa 30nM:10nM, anti-RXR (NR concentration 30 nM, RXRa partner concentration 10 nM)
Procedure, shortened: as §1

[10] = tested on: PPARg:RXRa 90nM:30nM, anti-RXR (NR concentration 90 nM, RXRa partner concentration 30 nM)
Procedure, shortened: as §1

Row | Sequence | PBM binding z-score [1] | PBM binding z-score [2] | PBM binding z-score [3] | PBM binding z-score [4] | PBM binding z-score [5] | PBM binding z-score [6] | PBM binding z-score [7] | PBM binding z-score [8] | PBM binding z-score [9] | PBM binding z-score [10]
1 | ATCGAAAGGTCGACGAGTTGAGTATACACCGTTT | 3.68 | 3.25 | 0.0436 | 2.75 | 0.676 | 3.98 | 2.27 | 2.77 | 1.17 | 1.91
2 | CGAACTAGCTCACCAGGACAGTGAAGAGGTTGGA | -0.472 | -0.64 | -0.125 | -0.561 | -0.585 | -0.517 | 0.165 | -0.517 | -0.602 | -0.751
3 | TTACCAAGGTGAAAGGTCGGTGATGCACGCCTTG | 2.27 | 1.8 | -0.377 | 1.34 | -0.609 | 4.27 | 7.36 | 6.88 | 6.6 | 7.95
4 | TGAATGAAGTTAAAGATCAGGGAACGTGGCGTCG | -0.402 | -0.168 | -0.348 | -0.389 | -0.518 | 0.212 | 0.843 | 1.61 | 0.713 | 1.3
5 | ATAGGTAGGTTAGGGTCATTCAGAAAGTAGGGAA | 5.28 | 4.39 | 2.09 | 4.8 | 2.83 | 5.26 | 5.56 | 4.89 | 2.63 | 4.2
6 | CGAACTAGGACATCCAGGACAGTGAATACATTGA | 0.00191 | -0.483 | 0.0183 | -0.213 | -0.407 | 0.451 | 1.35 | 0.774 | 0.322 | 0.462
7 | TAGCCTAGGTCATAGGGCCAGTATAGTACGCATC | 4.13 | 3.13 | 0.208 | 2.09 | -0.248 | 3.7 | 3.32 | 3.46 | 1.43 | 2.75
8 | CCGACGGGGGCAGAAAGGTTACCATACCATCCGG | 2.77 | 2.96 | 0.333 | 4.22 | 3.55 | 3.93 | 1.68 | 3.06 | 0.967 | 2.16
9 | CGTCCAAGGTCAAGCTCAGTGAAAGAGACTCGAA | 7.44 | 5.54 | 0.428 | 3.91 | 0.539 | 5.75 | 5.25 | 5.77 | 1.89 | 4.21
10 | ATATGTAGGTTAGGGTCATTCGGAAAGTAGGGAA | 5.03 | 4.43 | 1.22 | 4.4 | 1.67 | 5.83 | 7.56 | 6.42 | 4.48 | 6.36
11 | CCTGGCAGGCCAGGGTCACTCAAGCATTTCGCTT | 2.34 | 2.07 | -0.539 | 2.18 | -1.2 | 3.35 | 0.292 | 1.27 | -0.621 | 0.206
12 | TAGCCTAGGTCATTGGGCTAGTATAGTACGCATC | 4.29 | 3.19 | 0.404 | 1.81 | -0.386 | 3.63 | 2.59 | 3.08 | 0.744 | 1.97
13 | CGAACTAGGTCATCAGGACAGTGAAGAGGTTGGA | 4.1 | 2.56 | 0.124 | 1.44 | -0.279 | 5 | 7.71 | 6.43 | 4.15 | 5.72
14 | TAGCCTAGGCCATGGGCCAGTATACCACGCGAAC | -0.747 | -0.914 | -0.864 | -1.07 | -1.23 | -0.56 | 0.326 | -0.0896 | -0.9 | -0.67
15 | GCTCGGAGGACAAGGTCACAGCTTTGTCCGTAGA | 4.17 | 3.99 | 0.175 | 3.17 | 0.142 | 4.56 | 3.68 | 4.17 | 1.12 | 2.98
16 | GATACAAGGTCAGCTAGAGGCCAGAGTATGGAAA | 5.51 | 3.77 | 0.325 | 2.78 | -0.103 | 4.53 | 3.95 | 3.5 | 1.23 | 2.18
17 | ATCGAAAGGTCGTGAGGTGACTATACAGAAAGGC | 5.54 | 4.2 | 0.422 | 3.45 | 0.557 | 5.49 | 4.59 | 4.64 | 1.98 | 3.39
18 | TCTGCTTGGTCAACGATGGTCAGCTAATCTGCTA | -0.224 | -0.219 | -0.946 | -0.549 | -0.202 | 0.184 | -0.488 | 0.665 | 1.65 | 0.96
19 | CGAACTGGGTCACCAGGACAGTGAAGAGGTTGGA | 3.32 | 1.63 | -0.247 | 1.24 | -0.906 | 4.99 | 8.62 | 6.73 | 4.52 | 6.31
20 | ATCGAAAGGTCGCAGGTGAGTATACCCACCCGAA | 4.98 | 3.65 | 0.17 | 2.74 | 0.436 | 5.01 | 4.34 | 4.73 | 1.5 | 3.31
21 | GCTAGTGGGTCAGTAAAAGGTCACACACCGGTCG | 4.47 | 4.77 | 4.65 | 4.61 | 0.38 | 5.24 | 6.44 | 5.98 | 3.57 | 5.34
22 | CCTAGCAGGCCAATCGGGGTCACTCAAGGCTTGA | 4.42 | 4.3 | 0.394 | 3.97 | -0.646 | 4.79 | 2.8 | 3.72 | 0.796 | 2.75
23 | GACACAGGGTCAGCTAGAGGCCAGAGTATGGAAA | 4.61 | 2.62 | -0.521 | 2.32 | -0.984 | 4.57 | 3.5 | 3.17 | 0.295 | 1.71
24 | CCTTACAGGTCAAGGTTATAGCACGGGTGGTACG | 6.13 | 4.73 | 2.02 | 3.5 | 1.18 | 5.2 | 4.94 | 4.89 | 1.9 | 3.82
